Experimental data as given in PubChem BioAssay (EPA / NIEHS).
Records with an inconclusive call do not appear. Activity calls are given as the source filed them. The calls were made as follows, unless noted: active = hit-call score of the fitted dose curve at least 0.9, where 1 is the maximum; inactive = score below 0.9.

How the values were obtained:
[1] = IUF_NPC1b_proliferation_BrdU_72hr: Leibniz Research Institute for Environmental Medicine (IUF) 72-hour Neural Progenitor Cell Bromodeoxyuridine (BrdU) Proliferation Assay (NPC1b) (AID 2284207)
Summary of the method: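 BrdU luminescence ELISA quantified DNA synthesis over the last 16 h of a 72 h exposure, fitted against DMSO. Primary hNPC spheres from gestational week 16-19 cortex grown with EGF/FGF at 37C, pH 7.2-7.6.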

[2] = IUF_NPC1a_proliferation_area_72hr: Leibniz Research Institute for Environmental Medicine (IUF) 72-hour Neural Progenitor Cell Proliferation Area Assay (NPC1a) (AID 2284208)
Summary of the method: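 Measured in 3D suspension: each well held one primary hNPC sphere grown with EGF and FGF at pH 7.2-7.6. Compound stayed on for 72 h, then area was imaged; spheres lacking growth factors defined reduced proliferation.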

[3] = IUF_NPC1_viability_72hr: Viability Assessment at 72 hours in the Leibniz Research Institute for Environmental Medicine (IUF) Neural Progenitor Cell Proliferation Assay (NPC1) (AID 2284209)
Summary of the method: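 Single spheres (0.25-0.35 mm) of human fetal cortex-derived neural progenitor cells were grown in proliferation medium with EGF and FGF at 37C and 5% CO2. They were exposed for 72 h without renewal, and viability was read by alamar blue resorufin fluorescence.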

[4] = IUF_NPC2c_oligodendrocyte_migration_120hr: Leibniz Research Institute for Environmental Medicine (IUF) 120-hour Neural Progenitor Cell Migration Assay for Oligodendrocyte Migration (NPC2c) (AID 2284297);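 also: O4-positive oligodendrocyte migration distance divided by radial glia migration distance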
Summary of the method: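 Using fetal brain neural progenitor spheres differentiating in N2 medium at 37C, compounds were present for 120 h. Oligodendrocyte migration distance, normalized to radial glia migration, was measured from imaged O4 staining.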

[5] = IUF_NPC2a_radial_glia_migration_120hr: Leibniz Research Institute for Environmental Medicine (IUF) 120-hour Neural Progenitor Cell Migration Assay for Radial Glia Migration (NPC2a) (AID 2284298)
Summary of the method: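 Exposure of 0.3 mm primary hNPC spheres runs day 0 to 120 h with a half-volume medium change at day 3. Fixed cells get Hoechst staining; high-content analysis of nuclear positions yields radial glia migration distance per well, compared against DMSO controls.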

[6] = IUF_NPC2a_radial_glia_migration_72hr: Leibniz Research Institute for Environmental Medicine (IUF) 72-hour Neural Progenitor Cell Migration Assay for Radial Glia Migration (NPC2a) (AID 2284299)
Summary of the method: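 Human fetal neural progenitor spheres (0.3 mm) plated on poly-D-lysine/laminin in N2 differentiation medium and exposed from day 0 at 7 concentrations; radial glia migration distance from sphere edge measured at 72 h on brightfield images, mean of four directions, vs DMSO.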

[7] = IUF_NPC2b_neuronal_migration_120hr: Leibniz Research Institute for Environmental Medicine (IUF) 120-hour Neural Progenitor Cell Migration Assay for Neuron Migration (NPC2b) (AID 2284300)
Summary of the method: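 Fetal human NPC spheres migrate on PDL/laminin during 120 h compound treatment; neuronal migration distance, glia-normalized, scored versus DMSO control.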

[8] = IUF_NPC3_neuronal_differentiation_120hr: Leibniz Research Institute for Environmental Medicine (IUF) 120-hour Neuronal Differentiation Assay (NPC3) (AID 2284301)
Summary of the method: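 Human fetal (GW 16-19) neural progenitor spheres (0.3 mm) plated on poly-D-lysine/laminin in N2 differentiation medium, exposed 120 h at 37C with half-medium renewal day 3; 7 concentrations. TUBB3+ cells as % of Hoechst nuclei, CNN-identified; DMSO baseline.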

[9] = IUF_NPC4_neurite_area_120hr: Leibniz Research Institute for Environmental Medicine (IUF) 120-hour Neuronal Morphology Assay for Neurite Area (NPC4) (AID 2284305; active = hit-call score of the fitted dose curve at least 0.9, where 1 is the maximum)
Summary of the method: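 Human fetal neural progenitor spheres (0.3 mm) plated on poly-D-lysine/laminin in N2 differentiation medium, exposed 120 h (7 concentrations, DMSO ≤0.1%, half-medium refresh day 3). Fixed, TUBB3 immunostained; mean neurite area per neuron by Omnisphero skeletonization.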

[10] = IUF_NPC2-5_cytotoxicity_72hr: Cytotoxicity Assessment at 72 hours in the Leibniz Research Institute for Environmental Medicine (IUF) Neural Progenitor Cell Migration and Differentiation Assay for Cytotoxicity (NPC2-5) (AID 2284306; active = hit-call score of the fitted dose curve at least 0.9, where 1 is the maximum;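 also: LDH release into supernatant measured by resorufin fluorescence marking membrane damage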)
Summary of the method: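 Human fetal primary neural progenitor spheres (0.3 mm) plated on poly-D-lysine/laminin in N2 differentiation medium, exposed from day 0 at 37C. LDH-dependent resazurin-to-resorufin fluorescence in supernatant at 72 h; 7 concentrations, DMSO at most 0.1%.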

[11] = IUF_NPC2-5_cell_number_120hr: Cell Number Assessment at 120 hours in the Leibniz Research Institute for Environmental Medicine (IUF) Neural Progenitor Cell Migration and Differentiation Assay (NPC2-5) (AID 2284308);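 also: count of Hoechst-stained nuclei in migration zone around plated human neural progenitor spheres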
Summary of the method: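 Seven-point serial dilutions plus solvent control were applied to plated 0.3 mm hNPC spheres at differentiation start, with medium half-replaced at day 3. Nuclei positive for Hoechst in the migration zone were enumerated at 120 h.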

[12] = IUF_NPC2-5_viability_120hr: Viability Assessment at 120 hours in the Leibniz Research Institute for Environmental Medicine (IUF) Neural Progenitor Cell Migration and Differentiation Assay (NPC2-5) (AID 2284312)
Summary of the method: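 Human fetal neural progenitor spheres (0.3 mm) plated on poly-D-lysine/laminin in N2 differentiation medium, exposed 120 h with half-medium refresh at day 3. Viability by alamar blue resazurin fluorescence; 7 concentrations, DMSO max 0.1%.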

[13] = IUF_NPC1_cytotoxicity_72hr: Cytotoxicity Assessment at 72 hours in the Leibniz Research Institute for Environmental Medicine (IUF) Neural Progenitor Cell Proliferation Assay (NPC1) (AID 2284332; active = hit-call score of the fitted dose curve at least 0.9, where 1 is the maximum;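 also: rising LDH signal means more cytotoxicity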)
Summary of the method: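 Human fetal neural progenitor spheres (0.3 mm) in EGF/FGF proliferation medium, 37C, exposed 72 h without renewal. LDH release in supernatant read by resorufin fluorescence; gain of signal scored relative to dynamic range.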

[14] = CCTE_Harrill_HTTr_Viability_MCF7: CCTE's 6-hour Cell Viability Assessment for the High-Throughput Transcriptomics (HTTr) Platform, in MCF-7 cells cultured in DMEM + 10% fetal bovine serum, Harrill Lab (AID 2284010)
Summary of the method: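 MCF-7 cells in DMEM + 10% FBS, 384-well, exposed 6 h to an eight-point dilution series. Membrane integrity scored by high-content imaging of propidium iodide exclusion; bidirectional fit versus DMSO.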

[15] = CCTE_Harrill_HTTr_Apoptosis_MCF7: CCTE's 6-hour Apoptosis Assessment for the High-Throughput Transcriptomics (HTTr) Platform, in MCF-7 cells cultured in DMEM + 10% fetal bovine serum, Harrill Lab (AID 2284011)
Summary of the method: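 Apoptosis in MCF-7 cells grown in DMEM with 10% fetal bovine serum was scored after a six hour exposure by high content imaging of caspase-3/7 activation (CellEvent Caspase 3/7 Green), with DMSO serving as negative control and baseline.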

[16] = CCTE_Harrill_HTTr_CellCount_MCF7: CCTE's Cell Proliferation Assessment for the High-Throughput Transcriptomics (HTTr) Platform, Harrill Lab (AID 2284012; active = hit-call score of the fitted dose curve at least 0.9, where 1 is the maximum;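 also: cells exposed to compound for six hours; intended direction is loss of nuclei count meaning fewer cells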)
Summary of the method: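 MCF7 cells exposed 6 hours to an eight-point dilution series; Hoechst-stained nuclei counted by high-content imaging. Bidirectional curve fitting against DMSO baseline.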

| Compound | outcome [1] | outcome [2] | AC50 [3] | outcome [4] | outcome [5] | outcome [6] | outcome [7] | outcome [8] | outcome [9] | outcome [10] | outcome [11] | outcome [12] | outcome [13] | outcome [14] | outcome [15] | outcome [16] |
| --- | --- | --- | --- | --- | --- | --- | --- | --- | --- | --- | --- | --- | --- | --- | --- | --- |
| CCCCOCCOP(=O)(O)OCCOCCCC | inactive | inactive | 2.46 µM (active) | inactive | inactive | inactive | inactive | inactive | inactive | inactive | inactive | inactive | inactive |  |  |  |
| CC(=CC(C)(C)C)CC(C)(C)C |  |  |  |  |  |  |  |  |  |  |  |  |  | inactive | inactive | inactive |
